Measured values taken from the supplement of paper PMC7801607.

Legend:
[1] = tested on: CHO; assay: % viability of CHO cells (MTT); higher = less toxic; conditions: 48 h
Outline: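 CHO cells seeded at 10^6 cells/well were exposed to compound at 2 or 20 µM for 48 h. Survival, as percent of untreated cells, was measured with the colorimetric tetrazolium (MTT) assay.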

[2] = tested on: HepG2-A16-CD81; assay: % inhibition of HepG2 viability (CellTiter-Glo); higher = more toxic; conditions: 5 µM;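 note: HepG2-A16-CD81 hepatoma cells plated as in the liver-stage assay but without sporozoites, with DMSO wells as negative and 25 µM puromycin as positive control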
[3] = tested on: Plasmodium falciparum NF54 stage IV/V gametocytes; assay: % inhibition of gametocyte viability (PrestoBlue); higher = more inhibition; conditions: 48 h
Outline: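 Compound was tested at 1 or 5 µM against Stage IV/V NF54 gametocytes plated at 100 µL/well (2% gametocytaemia, 5% haematocrit). After 48 h of stationary, hypoxic incubation at 37 °C, 10 µL PrestoBlue was added for 2 h before reading 612 nm fluorescence from 70 µL of transferred supernatant. Gametocyte viability inhibition, as a percentage, was scaled against vehicle and kill controls from a single run.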

[4] = tested on: Plasmodium falciparum NF54 asexual blood stage; assay: % inhibition of asexual blood stage proliferation (pLDH); higher = more inhibition; conditions: 72 h
Outline: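 In 96-well plates, compound at 2 or 20 µM was added to Plasmodium falciparum NF54 ring-stage cultures (1% haematocrit, 2% parasitaemia). Plates were incubated for 72 h at 37 °C in 4% CO2, 3% O2 and 93% N2, and survival was then read at 620 nm using the parasite lactate dehydrogenase assay. Inhibition of asexual proliferation, expressed as a percentage, was normalised to controls.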

[5] = tested on: Plasmodium falciparum NF54 stage IV/V gametocytes; assay: % inhibition of gametocyte viability (ATP bioluminescence); higher = more inhibition; conditions: 24 h
Outline: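 Density gradients were used to enrich stage IV/V NF54 gametocytes, which were then seeded into 96-well plates at 30,000 per well with compound at 1 or 5 µM. The plates were incubated at 37 °C for 24 h, and ATP was measured with the Promega BacTiter Glo bioluminescence system. Percent inhibition of gametocyte viability was normalised to the plate controls from a single run.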

[6] = tested on: Plasmodium falciparum NF54 stage IV/V gametocytes; assay: % inhibition of gametocyte viability (luciferase reporter); higher = more inhibition; conditions: 48 h
Outline: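 Luminescence from 30 µL lysate combined with 30 µL Promega luciferin substrate was recorded on a GloMax-Multi+ reader using 10 s integration. The lysate came from stage IV/V NF54-Pfs16-GFP-Luc gametocytes (2% gametocytaemia, 2% haematocrit) held with compound at 1 or 5 µM for 48 h at 37 °C under stationary, hypoxic conditions. Percent inhibition was normalised against controls run once.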

Row | SMILES | % viability of CHO cells ([1]; 2 µM) [%] | % viability of CHO cells ([1]; 20 µM) [%] | % inhibition of HepG2 viability [2] [%] | % inhibition of gametocyte viability ([3]; 1 µM) [%] | % inhibition of gametocyte viability ([3]; 5 µM) [%] | % inhibition of asexual blood stage proliferation ([4]; 2 µM) [%] | % inhibition of asexual blood stage proliferation ([4]; 20 µM) [%] | % inhibition of gametocyte viability ([5]; 1 µM) [%] | % inhibition of gametocyte viability ([5]; 5 µM) [%] | % inhibition of gametocyte viability ([6]; 1 µM) [%] | % inhibition of gametocyte viability ([6]; 5 µM) [%]
1 | O=C(Cc1ccccc1F)Nc1nc2ccccc2[nH]1 | 104 | 87.3 | 7.61 | 5.47 | 21.8 | 37.1 | 29.8 | < 0 | < 0 | < 0 | < 0
2 | O=C(NCCN1CCCCC1)c1cccc(C(F)(F)F)c1 | 96.7 | -13 | 1.19 | < 0 | < 0 | 16.9 | 78.6 | < 0 | 2.48 | 12.3 | < 0
3 | CN(C)CCCNC(=O)c1ccc(-c2cc(O)c3ncccc3c2)cc1 | 115 | 110 | -5.75 | 70.8 | 81.4 | 68.6 | 82.4 | 71 | 81.1 | 5.12 | 23.3
4 | CCc1cc(Nc2cc(=O)n(CCN3CCN(C(=O)c4ccccc4)CC3)c(=O)[nH]2)ccc1C | 93.2 | 103 | -1.38 | < 0 | 23.7 | -6.84 | 61.3 | < 0 | < 0 | < 0 | 9.16
5 | C=CCN(C(=O)OCc1ccc([N+](=O)[O-])cc1)C1CCN(CC[C@](C)(CN(C)S(=O)(=O)c2ccccc2)c2ccccc2)CC1 | 129 | 122 | -6.75 | 4.29 | 13.4 | 59.7 | 78.9 | < 0 | 32 | 2.56 | < 0
6 | CN(O)C(=O)c1cc2c(CN3CCC[C@H]3C(N)=O)cn(Cc3ccc(F)cc3)c2cn1 | 96 | 119 | -5.55 | 31.6 | 30.7 | 16.8 | 52.7 | < 0 | < 0 | < 0 | < 0
7 | Nc1nc(O)c2ncn(COC(CO)CO)c2n1 | 83.5 | 59.2 | 3.01 | < 0 | < 0 | 6.2 | 41.8 | < 0 | 0.568 | 7.58 | < 0
8 | Nc1cc(N)c2nc(-c3ccccc3)c(Nc3ccc(F)cc3)nc2c1 | 97.5 | 88.4 | 12.8 | < 0 | < 0 | 91 | 92.4 | < 0 | 19.7 | < 0 | < 0
9 | COc1ccc(CNC(=O)C2CCN([C@H](C)c3cccc4ccccc34)CC2)cc1 | 128 | 70.1 | 0.399 | < 0 | 11 | 79.1 | 64.2 | 8.45 | 8.31 | 12.8 | < 0
10 | COc1cc(C(C(=O)NC2CCCCC2)N(C(=O)Cc2c[nH]c3ccccc23)c2ccc(C(C)C)cc2)cc(OC)c1OC (configuration not stated) | 90.8 | 90.4 | 1.92 | 18.7 | 22.7 | 22.1 | 71.8 | < 0 | 7.49 | 1.84 | 18.1
11 | O=C(O)COc1cccc2c1CC[C@](O)(COC(=O)N(c1ccccc1)c1ccccc1)C2 | 92.5 | 105 | -9.51 | 23.2 | 25.8 | 11.3 | -4.41 | < 0 | < 0 | 1.62 | < 0
12 | O=C(CSc1nnc(Br)n1-c1ccc(C2CC2)c2ccccc12)Nc1ccc(C(=O)O)cc1Cl | 98.5 | 61.4 | -1.62 | 15.4 | 20.5 | 3.71 | 46.7 | < 0 | < 0 | < 0 | < 0
13 | CC(C)Cn1c(=O)n(C)c(=O)c2c(-c3cncn3C)n(Cc3cccc4ccccc34)nc21 | 92.4 | 102 | 8.23 | 3.5 | 22.5 | 85.2 | 118 | < 0 | < 0 | 11.4 | < 0
14 | O=S(=O)(NCB(O)O)c1cc2c(Cl)ccc(Cl)c2s1 | 91.2 | 59.2 | 30.9 | 22.6 | 27.1 | -17.5 | -8.49 | < 0 | < 0 | < 0 | < 0
15 | C[C@@H](NC(=O)c1cccc(-c2c[nH]c(-c3cc4ccccc4cn3)n2)c1)c1ccc(F)cc1 | 91.9 | 101 | -1.52 | 9.05 | 8.49 | 21.8 | 72.3 | 28.5 | 83.2 | 0.447 | 1.09
16 | CC(C)Nc1ncnc2c1cnn2-c1ccc(Cl)cc1 | 89.8 | 122 | 13.3 | 17.9 | 15.6 | 18.3 | 69.3 | < 0 | < 0 | < 0 | 62.4
17 | CN(Cc1ccc(C(C)(C)C)cc1)Cc1cccc2ccccc12 | 92.4 | 110 | 2.12 | 7.34 | 8.91 | -5.03 | 71.1 | < 0 | < 0 | < 0 | < 0
18 | O=C(Nc1ncc(Cc2cccc3ccccc23)s1)C1CCCCC1 | 83.3 | 53.3 | 7.25 | 16.9 | < 0 | 22.6 | 42.9 | < 0 | < 0 | < 0 | 0.604
19 | O=C1CCC(N2C(=O)c3ccccc3C2=O)C(=O)N1 (configuration not stated) | 129 | 120 | -2.75 | < 0 | < 0 | 30.6 | 69.3 | < 0 | < 0 | 0.963 | 6.01

Row | SMILES | % viability of CHO cells ([1]; 2 µM) [%] | % viability of CHO cells ([1]; 20 µM) [%] | % inhibition of HepG2 viability [2] [%] | % inhibition of gametocyte viability ([3]; 1 µM) [%] | % inhibition of gametocyte viability ([3]; 5 µM) [%] | % inhibition of asexual blood stage proliferation ([4]; 2 µM) [%] | % inhibition of asexual blood stage proliferation ([4]; 20 µM) [%] | % inhibition of gametocyte viability ([5]; 1 µM) [%] | % inhibition of gametocyte viability ([5]; 5 µM) [%] | % inhibition of gametocyte viability ([6]; 1 µM) [%] | % inhibition of gametocyte viability ([6]; 5 µM) [%]
20 | Clc1ccc(Cn2c(CN3CCCC3)nc3ccccc32)cc1 | 97.8 | 91.5 | 2.06 | 23.6 | 61 | 11.9 | 69 | 10.2 | 57.1 | 1.55 | < 0
21 | Cc1ccc(NC(=O)c2cc(Cl)ccc2O)cc1 | 101 | -0.714 | 29.4 | < 0 | < 0 | 57.7 | 98.8 | < 0 | < 0 | 5.12 | 4.7
22 | CC(C)(C)c1ccc(C(Cn2cccc(C(F)(F)F)c2=O)NC2Cc3ccccc3C2)cc1 (configuration not stated) | 106 | 94.3 | -1.5 | 10 | 21.3 | 32.7 | 69.1 | < 0 | < 0 | < 0 | 3.42
23 | COc1cc(Cc2cc(N)nc(N)n2)cc(OC)c1OC | 107 | 103 | 4.91 | < 0 | < 0 | 43.4 | 50.8 | < 0 | < 0 | < 0 | < 0
24 | CN1c2ccc(Cl)cc2N(c2ccccc2)C(=O)c2cn(Cc3ccc(CN4CCOCC4)cc3)nc21 | 90.9 | 69.1 | -4.81 | 18.2 | 30.1 | 0.489 | 23.7 | 0.0957 | < 0 | 15.5 | 0.583
25 | CCNC(=O)Nc1cc2c(-c3ccnc(C)c3)ccc(CNC(=O)OC)c2cn1 | 92.8 | 58.1 | 5.56 | < 0 | 27.4 | 0.638 | 33.7 | < 0 | < 0 | < 0 | 5.9
26 | Oc1cc(-c2cccc3ccccc23)[nH]n1 | 109 | 68.8 | 2.56 | 4.17 | 26.7 | 3.8 | -4.8 | < 0 | < 0 | < 0 | < 0
27 | CCc1cc(O)c(Oc2ccc(C(N)=O)cc2F)cc1F | 116 | 100 | 3.65 | 18.7 | 17.8 | 54.5 | 62.6 | < 0 | < 0 | < 0 | < 0
28 | O=C(Nc1nnc(-c2ccccc2)o1)c1ccc(F)cc1 | 88.3 | 114 | 8.93 | 8.12 | < 0 | 52.8 | 61.2 | < 0 | < 0 | < 0 | < 0
29 | Cc1cc(Nc2ccc(F)cc2)nc(SCc2nc3ccccc3[nH]2)n1 | 91.4 | 101 | 4.62 | 19 | 32.7 | -9.36 | -3.55 | 1.25 | 33.8 | < 0 | < 0
30 | CC(C)Oc1ccc(-n2cnc3cc(/C=C\c4ccc(C(C)(C)O)cc4)ccc32)cc1 | 113 | 115 | 5.08 | 30.8 | 32.2 | 25.6 | 54.7 | < 0 | < 0 | < 0 | < 0
31 | CC1CCc2c(N3CCC(O)CC3)c(F)cc3c(=O)c(C(=O)O)cn1c23 (configuration not stated) | 84.2 | 87.6 | 2.9 | < 0 | 11.7 | 69.7 | 98.8 | < 0 | < 0 | 1.04 | 6.66
32 | CCC(C)(C)c1ccc(CC(C)CN2C[C@@H](C)O[C@@H](C)C2)cc1 (some centres not stated) | 100 | 124 | -1.79 | < 0 | 4.53 | 89.6 | 82 | < 0 | < 0 | < 0 | < 0
33 | O=c1oc2ccc(Br)cc2cc1CSc1ncc[nH]1 | 112 | 73.8 | 3.9 | 11.2 | 7.96 | -5.59 | 79 | 6.38 | 5.34 | 4.59 | < 0
34 | C[C@@H](O)[C@H](N)C(=O)NS(=O)(=O)c1cccc(-c2ccc3[nH]ncc3c2)c1 | 85.2 | 96 | -0.0475 | 35.8 | 19.7 | -13.1 | 32 | < 0 | < 0 | < 0 | 6.84
35 | CONC(=N)c1ccc(-c2ccc(-c3ccc(C(=N)NOC)cc3)o2)cc1 | 111 | 121 | 2.49 | 11.8 | 9.28 | -3.01 | 1.5 | 0.615 | < 0 | < 0 | < 0
36 | O=P(O)(O)C(CCCc1cccc(Oc2ccccc2)c1)S(=O)(=O)O (configuration not stated) | 113 | 109 | -5.33 | 12.4 | 30.6 | 34.7 | 69.9 | < 0 | < 0 | < 0 | 3
37 | Cc1onc(-c2ccccc2Cl)c1C(=O)N[C@@H]1C(=O)N2[C@@H]1SC(C)(C)[C@@H]2C(=O)O | 126 | 143 | -1.54 | < 0 | 30.1 | 8.35 | -0.0824 | < 0 | < 0 | < 0 | 7.91
